From PubChem BioAssay (NCATS)
Results filed as inconclusive are left out. Where a call stands in place of a potency, no number is given. Calls of active or inactive are those of the source. Unless noted, the call rests on the fitted dose curve; in most records, active means well fitted curve in the direction sought with a large enough effect; inconclusive means small, poorly fitted or top-dose-only effect, or another doubt; inactive means no such curve, though single readings can be large; an effect the other way counts as inactive or inconclusive.

Assays:
[1] = qHTS assay for measurement of the activity of small molecule inhibitors on Zika virus induced Caspase-3 activity in human iPSC derived neural progenitor cells (hNPCs) (AID 1224857); further: nearly all actives have a fitted effect of over 65% in size
Procedure, shortened: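 Human iPSC-derived neural progenitor cells pretreated 1 hr with compounds, then infected with Zika virus (2 FFU/cell) for 6 hours at 37 C. Caspase-3/7 measured by Caspase-Glo luminescence; % inhibition calculated from induction scaled to uninfected (0%) and infected (100%) wells.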

[2] = qHTS assay for measurement of the activity of small molecule inhibitors on Zika virus induced Caspase-3 activity in human astrocytoma cells (AID 1224859)
Procedure, shortened: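 SNB-19 astrocytoma cells, 250/well, pretreated 1 h with compounds, then Zika virus at 2 FFU/cell for 6 h at 37 C; Caspase-Glo 3/7 luminescence after 30 min; percent inhibition normalised to uninfected and infected controls.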

[3] = qHTS assay to identify small molecule inhibitors of chordoma cells - UCH-1 (AID 1259355); further: nearly all actives have a fitted effect of over 55% in size; further: potency means the concentration at half of the fitted maximal effect
Procedure, shortened: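 800 cells/well, overnight attach; compounds pinned at 15 concs, then auranofin/camptothecin/doxorubicin/rubitecan/topotecan combo added; 48hr 37 C, 5% CO2; CellTiter-Glo, 30min RT, luminescence.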

[4] = qHTS assay to identify small molecule inhibitors of chordoma cells - UCH-2 (AID 1259356)
[5] = qHTS profiling of the MIPE4 collection as inhibitors of Plasmodium falciparum (DD2) proliferation (AID 743345; call rule not given here); settings: P. falciparum Dd2 in erythrocytes, SYBR Green DNA, 72 h; at 28.5 µM (top of the series) unless noted
Procedure, shortened: (§1)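 Parasite DNA was quantified by SYBR Green I fluorescence (ex 485, em 535 nm) after overnight lysis in saponin/Triton buffer at room temperature. Cultures at 0.3% parasitemia and 2.5% hematocrit were first exposed to compound for 72 h at 37 C; signals were normalised to artemisinin (0.29 uM) and vehicle wells.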

[6] = qHTS profiling of the MIPE4 collection as inhibitors of Plasmodium falciparum (DD2) proliferation (Rep 2) (AID 743346; call rule not given here); settings: P. falciparum Dd2 in erythrocytes, SYBR Green DNA, 72 h; at 28.5 µM (top of the series) unless noted
Procedure, shortened: as §1

[7] = qHTS profiling of the MIPE4 collection as inhibitors of Plasmodium falciparum (HB3) proliferation (AID 743347; call rule not given here); settings: P. falciparum HB3 in erythrocytes, SYBR Green DNA, 72 h; at 28.5 µM (top of the series) unless noted
Procedure, shortened: as §1

[8] = qHTS profiling of the MIPE4 collection as inhibitors of Plasmodium falciparum (3D7) proliferation (AID 743344; call rule not given here); settings: P. falciparum 3D7 in erythrocytes, SYBR Green DNA fluorescence, 72 h; at 28.5 µM (top of the series) unless noted
Procedure, shortened: as §1

[9] = High-throughput drug toxicity screening in the BPDCN cell line Gen2.2 (AID 1224824; call rule not given here;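 further: cells exposed to compounds for 48 h before reading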); settings: Gen2.2 BPDCN cells; at 45.8 µM (top of the series) unless noted
Procedure, shortened: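 Gen2.2 cells, 500 per well in phenol red-free RPMI with 10% FBS, exposed to compounds 48 h at 37 C, 5% CO2; viability by CellTiter-Glo luminescence. Percent activity scaled to DMSO (100%) and 9.2 uM bortezomib final (0%).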

[10] = qHTS Screen of the MIPE 4.0 Collection Against Ewings Sarcoma (TC71) (AID 1259253); further: nearly all actives have a fitted effect of over 40% in size
Procedure, shortened: (§2)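 CellTiter-Glo luminescence after 48 h compound exposure (titration) gave viability; percent activity used DMSO-treated cells as no inhibition and medium-only wells as full inhibition. Cells grown in RPMI/5% FBS, dosed 4 h post-seeding.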

[11] = qHTS Screen of the MIPE 4.0 Collection Against Ewings Sarcoma (EW8) (AID 1259255); further: nearly all actives have a fitted effect of over 35% in size
Procedure, shortened: as §2

[12] = qHTS Screen of the MIPE 4.0 Collection Against Ewings Sarcoma (TC32) (AID 1259256); further: nearly all actives have a fitted effect of over 45% in size
Procedure, shortened: as §2

[13] = qHTS Screen of the MIPE 4.0 Collection Against Ewings Sarcoma (RDES) (AID 1259252); further: nearly all actives have a fitted effect of over 35% in size
Procedure, shortened: as §2

In the case of `CN(C)CCC(c1ccccc1)c1ccccn1` (stereo unspecified), the Potency [1] is reported as “inactive”, the Potency [2] is reported as “inactive” and the Potency [3] is reported as “inactive”. For the same compound, the outcome [4] was “inactive”.

For `CC(=O)CCCCn1c(=O)c2c(ncn2C)n(C)c1=O`, the Potency [1] was “inactive”, the Potency [2] was “inactive” and the Potency [3] was “inactive”. The outcome [4] was “inactive”.

For `CCN(CC)CCOC(=O)c1ccc(N)cc1`, the Potency [1] was “inactive”, the Potency [2] was “inactive” and the Potency [3] was “inactive”. The outcome [4] was “inactive”.

With `C[C@@H](O)[C@H]1C(=O)N2C(C(=O)O)=C(S[C@@H]3CN[C@H](C(=O)N(C)C)C3)[C@H](C)[C@H]12` the parasite growth remaining, % of DMSO control (lower = more inhibition) [5] was 102% [at 9.64 µM], the parasite growth, % of control (lower = inhibition) [6] was 118% [at 9.64 µM] and the growth, % of control [7] was 61.4% [at 9.64 µM]. The Potency [1] was “inactive”, the Potency [2] was “inactive” and the Potency [3] was “inactive”. For the same compound, the outcome [4] was “inactive”.

For `CC[C@]1(O)C[C@@H]2CN(CCc3c([nH]c4ccccc34)[C@@](C(=O)OC)(c3cc4c(cc3OC)N(C)[C@H]3[C@@](O)(C(=O)OC)[C@H](OC(C)=O)[C@]5(CC)C=CCN6CC[C@]43[C@@H]65)C2)C1`, the Potency [1] was “inactive”, the Potency [2] was “inactive” and the Potency [3] was 5.62 µM (active). For the same compound, the outcome [4] was “inactive”.

In the case of `O=C(O)CCc1nc(-c2ccccc2)c(-c2ccccc2)o1`, the Potency [1] is reported as “inactive”, the Potency [2] is reported as “inactive” and the Potency [3] is reported as “inactive”. The outcome [4] was “inactive”.

For `NC(=S)c1ccc[n+]([C@@H]2O[C@@H](COP(=O)([O-])OP(=O)(O)OC[C@H]3O[C@@H](n4cnc5c(N)ncnc54)[C@H](OP(=O)(O)O)C3O)C(O)C2O)c1` (stereo partly specified), the Potency [1] was “inactive”.

With `C[N+](C)(C)CCCCCC[N+](C)(C)C` the Potency [1] was “inactive”, the Potency [2] was “inactive” and the Potency [3] was “inactive”. For the same compound, the outcome [4] was “inactive”.

For `O=c1c(-c2ccc(O)cc2)coc2cc(O[C@@H]3O[C@H](CO)[C@H](O)[C@H](O)[C@H]3O)ccc12`, the parasite growth, % of DMSO control [8] was 91.8%, the parasite growth remaining, % of DMSO control (lower = more inhibition) [5] was 97.7% and the parasite growth, % of control (lower = inhibition) [6] was 85.3%. For the same compound, the growth, % of control [7] was 104%, the cell viability, % of control (lower = more cytotoxic) [9] was 101% and the Potency [10] was “inactive”. The Potency [11] was “inactive” and the Potency [12] was “inactive”.

For `CCN(CC)CCNC(=O)c1ccc(N)cc1`, the Potency [1] was “inactive”, the Potency [2] was “inactive” and the Potency [3] was “inactive”. For the same compound, the outcome [4] was “inactive”.

With `CCCNC(=O)NS(=O)(=O)c1ccc(Cl)cc1` the Potency [1] was “inactive”, the Potency [2] was “inactive” and the Potency [3] was “inactive”. For the same compound, the outcome [4] was “inactive”.

With `COC(=O)[C@@H]1[C@H]2C[C@H]3c4[nH]c5ccccc5c4CCN3C[C@@H]2CC[C@@H]1O` the Potency [1] was “inactive”, the Potency [2] was “inactive” and the Potency [3] was “inactive”. For the same compound, the outcome [4] was “inactive”.

With `Cc1cccc(C)c1OCC(C)N` (stereo unspecified) the Potency [1] was “inactive”, the Potency [2] was “inactive” and the Potency [3] was “inactive”. The outcome [4] was “inactive”.

For `CC(=O)O[C@]1(C(C)=O)CC[C@H]2[C@@H]3C=C(Cl)C4=CC(=O)[C@@H]5C[C@@H]5[C@]4(C)[C@H]3CC[C@@]21C`, the Potency [1] was “inactive”, the Potency [2] was “inactive” and the Potency [3] was “inactive”. For the same compound, the outcome [4] was “inactive”.

With `CCN(CC)C(=O)c1ccc(O)c(OC)c1` the Potency [1] was “inactive”, the Potency [2] was “inactive” and the Potency [3] was “inactive”. The outcome [4] was “inactive”.

In the case of `O=C1NCC2(CCN(CCc3ccccc3)CC2)O1`, the Potency [1] is reported as “inactive”, the Potency [2] is reported as “inactive” and the Potency [3] is reported as “inactive”. The outcome [4] was “inactive”.

Compound `Clc1ccc(CCC(Cn2ccnc2)Sc2c(Cl)cccc2Cl)cc1` (stereo unspecified) has a parasite growth, % of DMSO control [8] of 5.77%, a parasite growth remaining, % of DMSO control (lower = more inhibition) [5] of 6.42% and a parasite growth, % of control (lower = inhibition) [6] of 10.3%. The growth, % of control [7] was 3.43%, the cell viability, % of control (lower = more cytotoxic) [9] was 177% and the Potency [13] was “inactive”. For the same compound, the Potency [12] was “inactive”.

With `O=C(O)Cc1cccc2ccccc12` the Potency [1] was “inactive”, the Potency [2] was “inactive” and the Potency [3] was “inactive”. For the same compound, the outcome [4] was “inactive”.

In the case of `Clc1ccc(Cn2c(CN3CCCC3)nc3ccccc32)cc1`, the Potency [1] is reported as “inactive”, the Potency [2] is reported as “inactive” and the Potency [3] is reported as “inactive”. For the same compound, the outcome [4] was “inactive”.

For `COc1ccccc1N1CCN(CCCNc2cc(=O)n(C)c(=O)n2C)CC1`, the Potency [1] was “inactive”, the Potency [2] was “inactive” and the Potency [3] was “inactive”. For the same compound, the outcome [4] was “inactive”.

For `CC(C)(C)c1ccc(C(O)CCCN2CCC(C(O)(c3ccccc3)c3ccccc3)CC2)cc1` (stereo unspecified), the Potency [1] was “inactive”, the Potency [2] was “inactive” and the outcome [4] was “inactive”.

For `O=C1NC(=O)C(c2ccccc2)(c2ccccc2)N1`, the Potency [1] was “inactive”, the Potency [2] was “inactive” and the Potency [3] was “inactive”. For the same compound, the outcome [4] was “inactive”.

For `NCCS`, the Potency [1] was “inactive”, the Potency [2] was “inactive” and the Potency [3] was “inactive”. For the same compound, the outcome [4] was “inactive”.

With `NC(N)=Nc1nc(CSCC/C(N)=N/S(N)(=O)=O)cs1` the Potency [1] was “inactive”, the Potency [2] was “inactive” and the Potency [3] was “inactive”. For the same compound, the outcome [4] was “inactive”.

In the case of `N[C@H](CSC(c1ccccc1)(c1ccccc1)c1ccccc1)C(=O)O`, the parasite growth remaining, % of DMSO control (lower = more inhibition) [5] is reported as 86.8%, the cell viability, % of control (lower = more cytotoxic) [9] is reported as 68.6% and the Potency [2] is reported as “inactive”. The Potency [12] was “inactive”.

For `Nc1ncnc2c1ncn2[C@@H]1O[C@H](COP(=O)(O)OP(=O)(O)OP(=O)(O)OP(=O)(O)OC[C@@H]2O[C@H](n3cnc4c(N)ncnc43)[C@@H](O)C2O)C(O)[C@H]1O` (stereo partly specified), the Potency [1] was “inactive”.

With `O=C(O)c1cc(-c2ccccc2)nc2ccccc12` the Potency [1] was “inactive”, the Potency [2] was “inactive” and the Potency [3] was “inactive”. The outcome [4] was “inactive”.
